Assay results taken from paper PMC5540273 (PLoS ONE, 2017).

Experiments:
Conditions in all cases: concentration: 1 μM, replicates: in singlicate; n = 1
PRKD3 = tested on: PRKD3
PRKG1 = tested on: PRKG1
PRKG2 = tested on: PRKG2
PRKR = tested on: T1, PRKR
T1 construct: gene EIF2AK2

PRKX = tested on: PRKX
PRP4 = tested on: PRP4
PYK2 = tested on: T2, PYK2
T2 construct: gene PTK2B

QSK = tested on: QSK
RAF1 = tested on: RAF1
RET = tested on: RET
RIOK1 = tested on: RIOK1
RIOK2 = tested on: RIOK2
RIOK3 = tested on: RIOK3
RIPK1 = tested on: RIPK1
RIPK2 = tested on: RIPK2
RIPK4 = tested on: RIPK4
RIPK5 = tested on: RIPK5
ROCK1 = tested on: ROCK1
ROCK2 = tested on: ROCK2
ROS1 = tested on: ROS1
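Also: KINOMEscan kinase panel screen.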

SMILES	%Inh (PRKD3)	%Inh (PRKG1)	%Inh (PRKG2)	%Inh (PRKR)	%Inh (PRKX)	%Inh (PRP4)	%Inh (PYK2)	%Inh (QSK)	%Inh (RAF1)	%Inh (RET)	%Inh (RIOK1)	%Inh (RIOK2)	%Inh (RIOK3)	%Inh (RIPK1)	%Inh (RIPK2)	%Inh (RIPK4)	%Inh (RIPK5)	%Inh (ROCK1)	%Inh (ROCK2)	%Inh (ROS1)
CC(C)(C)c1ccc2nccc(Nc3cccc(O)c3)c2c1 [GW856795]	77%	1%	4%	0%	0%	27%	0%	0%	0%	94.7%	21%	0%	24%	0%	34%	43%	0%	55%	30%	0%
COc1cccc(NC(=O)NC2CCN(c3ccnc(Nc4cc(OC)c(OC)c(OC)c4)n3)C2)c1 (stereo not shown) [GSK1379763]	0%	0%	0%	6%	28%	26%	4%	0%	7%	16%	85%	0%	82%	6%	29%	49%	0%	4%	9%	23%
Cc1cccc(NC(=O)Nc2ccc(Oc3ncnc4ccn(C)c34)cc2)c1	0%	100%	0%	0%	0%	0%	0%	0%	0%	94%	0%	0%	24%	0%	11%	0%	5%	0%	0%	0%
O=C(Nc1n[nH]c2nc(-c3ccc(O)cc3)ccc12)C1CC1 [SB-710363]	0%	19%	10%	0%	0%	0%	26%	17%	13%	0%	47%	0%	46%	2%	0%	39%	0%	0%	0%	0%
COC(=O)Nc1nc2ccc(Oc3ccc(NC(=O)Nc4cc(C(F)(F)F)ccc4F)cc3)cc2n1C.Cl [GW692089]	5%	14%	5%	0%	0%	58%	0%	0%	85%	99.5%	0%	0%	0%	39%	29%	0%	0%	34%	39%	28%
COc1ccc(Nc2nccc(N3CCC(NC(=O)Nc4cccc(OC)c4)C3)n2)cc1 (stereo not shown) [GSK1379742]	0%	0%	0%	0%	15%	12%	5%	6%	3%	7%	34%	4%	25%	0%	0%	0%	0%	0%	2%	13%
COc1cc(Nc2nccc(-c3c(-c4cccc(NC(=O)c5c(F)cccc5F)c4)nn4ncccc34)n2)cc(OC)c1OC [GSK327238]	0%	24%	15%	22%	0%	0%	72%	17%	97.2%	99.7%	20%	5%	24%	16%	99.4%	4%	0%	12%	14%	75%
Cc1ccc(C(=O)N2CC[C@@H](O)C2)cc1-n1c(C)cc(OCc2ccc(F)cc2F)c(Br)c1=O	7%	6%	0%	0%	0%	20%	2%	0%	25%	10%	12%	0%	29%	0%	46%	0%	0%	0%	0%	0%
CN1CCN(CCCNc2nccc(-c3c(-c4ccc(F)cc4)nn4cc(C(F)(F)F)ccc34)n2)CC1 [GW621581]	62%	10%	0%	0%	13%	25%	0%	0%	8%	0%	28%	4%	0%	0%	52%	0%	0%	0%	26%	0%
Cl.Cl.NCC(NC(=O)c1cc(-c2ccccc2)c(-c2ccnc3[nH]ccc23)s1)c1ccccc1 (stereo not shown) [GSK1321561]	38%	70%	18%	3%	76%	5%	0%	14%	18%	35%	69%	45%	88%	24%	24%	0%	0%	99.8%	98.9%	19%
CN(c1ccc(NC(=O)Nc2cc(C(F)(F)F)ccc2F)cc1)c1ccnc(Nc2ccc(S(N)(=O)=O)cc2)n1 [GW809893]	0%	16%	17%	3%	0%	14%	94.8%	25%	88%	100%	24%	2%	40%	99.1%	73%	26%	47%	0%	24%	95.9%
Nc1ncc(-c2ccc3nccc(-c4ccncc4)c3c2)cc1S(=O)(=O)N1CCOCC1 [GSK1627798]	0%	0%	0%	14%	11%	3%	21%	0%	0%	0%	30%	39%	17%	0%	1%	4%	0%	0%	0%	15%
CCn1c(-c2nonc2N)nc2c(C#CC(C)(C)O)nc(OC[C@H](N)c3ccccc3)cc21 [GSK943949]	22%	60%	92.6%	0%	92.1%	10%	7%	0%	11%	10%	11%	0%	4%	4%	0%	7%	29%	59%	91.9%	2%
Cl.Cl.NCC(C(=O)Nc1cc(Br)c(-c2ccnc3[nH]ccc23)s1)c1ccccc1 (stereo not shown) [GSK1269851]	41%	94.6%	86%	0%	88%	83%	2%	15%	0%	32%	95.7%	19%	67%	0%	0%	27%	0%	99.1%	91.8%	12%
COc1cc2c(cc1OCCN1CCNCC1)ncc1c3ccc(C#N)cc3[nH]c21	0%	0%	7%	9%	34%	38%	0%	52%	29%	35%	82%	12%	93.9%	0%	16%	41%	28%	99.2%	99.7%	0%
Cl.c1ccc(-c2ccc3c(Nc4ccc5[nH]ncc5c4)ccnc3c2)nc1 [GW440137]	17%	0%	0%	0%	19%	66%	2%	6%	15%	76%	32%	11%	32%	6%	75%	23%	4%	10%	35%	0%
Cc1occc1-c1ncc(OC[C@@H](N)Cc2c[nH]c3ccccc23)cc1-c1ccc2[nH]nc(C)c2c1.O=C(O)C(F)(F)F [GSK682037]	95.6%	57%	14%	0%	56%	11%	49%	11%	11%	84%	95.1%	6%	83%	0%	12%	0%	0%	74%	79%	26%
NCCCC(NC(=O)c1cc(Br)c(-c2ccnc3[nH]ccc23)s1)c1ccccc1.O=C(O)C(F)(F)F.O=C(O)C(F)(F)F (stereo not shown) [GSK1287544]	53%	97.8%	98%	0%	92.5%	0%	0%	0%	0%	54%	91.8%	66%	76%	53%	0%	6%	1%	99.4%	92.8%	10%
Cl.c1ccc(-c2ccc3c(Nc4ccc5[nH]ccc5c4)ccnc3c2)nc1 [GW440138]	5%	0%	0%	0%	3%	77%	0%	0%	40%	96.9%	4%	0%	0%	0%	78%	19%	0%	23%	43%	0%
COCCOCCOc1cc2ncc3c4ccc(C#N)cc4[nH]c3c2cc1OC	0%	0%	17%	41%	0%	19%	6%	67%	0%	45%	99.4%	0%	83%	20%	0%	17%	0%	96.9%	99.2%	51%
